Laboratory results taken from PubChem BioAssay (EPA / NIEHS).
Several values for one entry are separate records, joined by “and”; a condition that tells them apart may be missing. Identical values can stand only once. Where a structure was tested more than once in an assay, its records may differ in their call. Activity calls are given as the source filed them. Rule for the calls: active = hit-call score of the fitted dose curve at least 0.9, where 1 is the maximum; inactive = score below 0.9.

Experiments:
[1] = read-out: Monocyte Chemoattractant Protein-1 (MCP1), CCL2 (gene 6347); experiment: BSK_SAg_MCP1: BioMAP Diversity Plus: SAg Assay for Monocyte Chemoattractant Protein-1 (MCP1) Biomarker Activity (AID 2283090); conditions: primary human HUVEC with PBMC; actives raise or lower the signal
Method in brief: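 Values derive from bidirectional fitting of ELISA-measured MCP1 against DMSO controls. Readings were taken 24 h after dosing human vascular endothelial cells co-cultured with peripheral blood mononuclear cells under superantigen stimulation.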

[2] = read-out: E-selectin (Homo sapiens) (UniProt P16581); experiment: BSK_SAg_Eselectin: BioMAP Diversity Plus: SAg Assay for Eselectin Biomarker Activity (AID 2283091); conditions: primary human HUVEC with PBMC; actives raise or lower the signal
Method in brief: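 Endpoint values derive from bidirectional fitting relative to DMSO, using ELISA-measured E-selectin in a human vascular co-culture (umbilical vein endothelium plus PBMC) sampled 24 h after dosing.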

[3] = read-out: Monokine induced gamma interferon (MIG), CXCL9 (gene 4283); experiment: BSK_SAg_MIG: BioMAP Diversity Plus: SAg Assay for Monokine induced gamma interferon (MIG) Biomarker Activity (AID 2283092); conditions: primary human HUVEC with PBMC; actives raise or lower the signal
Method in brief: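 Measures CXCL9 protein by ELISA in a human vascular primary-cell co-culture (umbilical vein endothelium with PBMC) 24 h after chemical addition. Activity is scored up or down from the DMSO control.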

[4] = BSK_SAg_PBMCCytotoxicity: PBMC Cytotoxicity Assessment in the BioMAP Diversity Plus: SAg Assay (AID 2283093); conditions: primary human HUVEC with PBMC;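 note: PBMC viability measured as Alamar Blue reduction fluorescence at 546/580 nm; fitted both ways against DMSO so a hit may be loss or gain of signal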;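 for AC50: PBMC superantigen activated with SEB plus TSST-1 one hour after compound addition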
Method in brief: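 Alamar Blue reduction (6 h, 546/580 nm) reports PBMC cytotoxicity after 90 h superantigen activation (SEB, TSST-1; 20 ng/mL final each) with 1 h compound pre-treatment. Gain or loss of signal fitted versus DMSO.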

[5] = read-out: Interleukin-8 (IL8), CXCL8 (gene 3576); experiment: BSK_SAg_IL8: BioMAP Diversity Plus: SAg Assay for Interleukin-8 (IL8) Biomarker Activity (AID 2283094); conditions: primary human HUVEC with PBMC; actives raise or lower the signal
Method in brief: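 HUVEC/PBMC co-culture, 24 h post-dose; IL-8 by ELISA. Gain or loss of signal fitted bidirectionally vs DMSO baseline.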

[6] = BSK_SAg_Proliferation: Cell Proliferation Assessment in the BioMAP Diversity Plus: SAg Assay (AID 2283095); conditions: primary human HUVEC with PBMC;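 note: relative cell number as total protein by SRB absorbance in sub-confluent culture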
Method in brief: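 HUVEC/PBMC co-culture, 96-well. TCA-fixed (10%), 0.1% SRB stain, A560 at 96 h. Protein content used as viability readout; bidirectional fitting vs DMSO control.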

[7] = BSK_SAg_SRB: Viability Assessment in the BioMAP Diversity Plus: SAg Assay (AID 2283096); conditions: primary human HUVEC with PBMC;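 note: cells read one day after compound addition; hits may be either gain or loss of signal compared with DMSO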
Method in brief: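 This overt-cytotoxicity endpoint quantifies protein in human endothelial/PBMC co-cultures at 24 h using SRB absorbance (560 nm) after trichloroacetic acid fixation. Values reflect signal change from the DMSO negative control, fitted bidirectionally.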

Measured: AC50

Chain of E-selectin (Homo sapiens) (P16581 whole entry, looked up): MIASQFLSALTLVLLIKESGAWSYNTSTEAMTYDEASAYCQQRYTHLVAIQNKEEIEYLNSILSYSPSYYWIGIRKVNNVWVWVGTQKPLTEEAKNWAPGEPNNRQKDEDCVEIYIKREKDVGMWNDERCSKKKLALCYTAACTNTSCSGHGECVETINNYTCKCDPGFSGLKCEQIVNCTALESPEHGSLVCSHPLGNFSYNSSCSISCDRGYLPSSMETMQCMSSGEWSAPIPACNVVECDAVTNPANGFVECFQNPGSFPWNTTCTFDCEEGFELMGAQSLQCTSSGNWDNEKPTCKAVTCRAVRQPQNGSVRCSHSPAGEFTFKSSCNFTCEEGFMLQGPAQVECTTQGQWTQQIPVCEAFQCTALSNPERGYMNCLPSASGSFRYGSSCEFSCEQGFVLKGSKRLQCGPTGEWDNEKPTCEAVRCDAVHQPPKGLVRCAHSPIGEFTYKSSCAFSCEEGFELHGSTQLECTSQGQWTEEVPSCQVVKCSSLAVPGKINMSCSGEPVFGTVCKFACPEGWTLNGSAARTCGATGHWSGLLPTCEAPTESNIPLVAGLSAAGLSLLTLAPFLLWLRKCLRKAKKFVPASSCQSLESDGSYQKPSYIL

O=C(Oc1ccccc1)c1ccccc1C(=O)Oc1ccccc1
active: [6] 20 µM
inactive: all other assays above

C=CCCCCCCCCC=O
inactive: all assays above

CCOC(=O)C1=NOC(c2ccccc2)(c2ccccc2)C1
inactive: all assays above

CC1(C)CC(O)CC(C)(C)N1[O]
inactive: all assays above

O=C(O)C(F)(F)C(F)(F)C(F)(F)C(F)(F)C(=O)O
inactive: all assays above

Nc1ccc(C(=O)O)cc1
inactive: all assays above

C=CC(=O)OCC(C)OCC(C)OCC(C)OC(=O)C=C (centres undefined)
active: [1] 10.5 µM | [2] 5.5 µM | [3] 20 µM | [4] 5.29 µM | [5] 3.14 µM | [6] 2.88 µM | [7] 21.6 µM

CC/C=C\CCOC(=O)c1ccccc1O
inactive: [3] | [5]
active: [1] 28.5 µM | [2] 29.7 µM | [4] 33.3 µM | [6] 31.2 µM | [7] 30.7 µM

C=CC(=O)NCOCCCC
inactive: all assays above

CC(Cl)COP(=O)(OCC(C)Cl)OCC(C)Cl (centres undefined)
inactive: all assays above

C=CC(=O)OCCCCCCCC(C)C
active: [4] 20 µM | [6] 23.3 µM
inactive: all other assays above

Nc1nc(N)nc(-c2ccccc2)n1
inactive: all assays above

CCNc1nc(NC(C)(C)C)nc(OC)n1
active: [2] 8.44 µM
inactive: all other assays above

O=C1CCCCCCCCCCCN1
inactive: all assays above

C=CC(=O)NC(C)(C)C
inactive: all assays above

CC(CCC(=O)O)(c1ccc(O)cc1)c1ccc(O)cc1
inactive: all assays above

CC(C)[N+](C)(CCOC(=O)C1c2ccccc2Oc2ccccc21)C(C)C
inactive: all assays above

Cc1c(O)cccc1O
active: [4] 31 µM | [6] 31 µM
inactive: all other assays above

CCc1cccc(C)c1N(C(=O)CS(=O)(=O)O)C(C)COC (centres undefined)
inactive: all assays above

C[N+](C)(C)CCCNS(=O)(=O)C(F)(F)C(F)(F)C(F)(F)C(F)(F)C(F)(F)C(F)(F)C(F)(F)C(F)(F)F
inactive: [1] | [2] | [3] | [4] | [5] | [6]
active: [4] 51.3 µM | [6] 46.5 µM | [7] 43.5 µM and 46.5 µM

CCCCCCC=O
inactive: all assays above

CC(C)c1cccc(C(C)C)c1N
inactive: all assays above

CCCCCCOC(=O)CCCCC(=O)OCCCCCC
inactive: all assays above

Oc1ccc(/C=C/c2cc(O)cc(O)c2)cc1
active: [6] 20 µM
inactive: all other assays above

c1ccc2c(c1)[nH]c1ccccc12
active: [5] 2.72 µM
inactive: [1] | [2] | [3] | [4] | [5] | [6] | [7]

c1ccc2sc(SSN3CCOCC3)nc2c1
active: [4] 20 µM | [6] 8.5 µM
inactive: all other assays above

CCCCCCCCCCCC(C)=O
active: [1] 31.1 µM | [2] 33.3 µM | [4] 32 µM | [5] 33.8 µM | [6] 34 µM
inactive: [3] | [7]

c1ccc(Nc2cccc3ccccc23)cc1
active: [1] 29.4 µM and 30.4 µM | [2] 31.8 µM and 33.5 µM | [4] 34.3 µM and 36.9 µM | [5] 31.1 µM and 30.7 µM | [6] 31.3 µM and 30.4 µM | [7] 28.7 µM and 30.3 µM
inactive: [3]

Oc1c(Cl)cc(Cl)c(Cl)c1Cl
active: [1] 31.2 µM | [2] 20 µM | [3] 32.2 µM | [4] 0.0683 µM | [5] 29.9 µM | [6] 20 µM | [7] 20 µM

COc1ccc(C(=O)/C(Br)=C\C(=O)O)cc1
active: [1] 20 µM | [2] 7.92 µM and 7.11 µM | [3] 35.2 µM and 34.5 µM | [4] 12 µM and 7.54 µM | [5] 3.97 µM | [6] 6.87 µM and 2.13 µM | [7] 25.9 µM and 31.6 µM
inactive: [5]
